Records with an inconclusive call do not appear. Some structures have more than one record in an assay (separate samples or runs), and their calls can disagree. Calls of active or inactive are those of the source. Unless noted, calls come from the whole dose curve; as a rule, active = well fitted curve in the direction sought with a large enough effect in the repeat runs; inconclusive = weak or mixed curves; inactive = flat fitted curve, though single readings scatter.

Assay [1] can be described thus: qHTS assay to test for compound auto fluorescence at 535 nm (green) in HEK293 cells (AID 720680). In general terms: qHTS replaces the single test concentration by a dilution series.
A short description of assay [2]: qHTS assay to test for compound auto fluorescence at 460 nm (blue) in HEK293 cell free culture (AID 720681). The procedure, abridged: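 Compounds were added to cell-free DMEM with 10% FBS and fluorescence read directly. The blue channel used 405 nm excitation and 460 nm emission, with triamterene as the reference fluorophore.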
Assay [3] in a line: qHTS assay to test for compound auto fluorescence at 535 nm (green) in HEK293 cell free culture (AID 720682). The procedure, abridged: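 Fluorescein serves as the green reference fluorophore; each compound's intrinsic emission at 535 nm (excitation 485 nm) is reported as an equivalent amount of that dye, measured in serum-containing DMEM without cells.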
The nature of assay [4]: qHTS assay to test for compound auto fluorescence at 590 nm (red) in HEK293 cell free culture (AID 720683). The procedure, abridged: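 Cell-free wells of DMEM with 10% FBS received compound, and intrinsic fluorescence was read at excitation/emission 540/590 nm. Values expressed as equivalence to Rose Bengal sodium.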
The nature of assay [5]: qHTS assay to test for compound auto fluorescence at 590 nm (red) in HepG2 cell free culture (AID 720684). The procedure, abridged:
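Rose Bengal sodium served as the reference for red signal. Test compounds were dispensed into serum-containing MEM (10% FBS) without cells, and plates were read at 540/590 nm.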

Assay [6] can be described thus: qHTS assay to test for compound auto fluorescence at 460 nm (blue) in HepG2 cell free culture (AID 720685). The gist of the method:
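Cell-free plates of MEM plus 10% FBS received 23 nL compound or DMSO vehicle; blue-channel (405/460 nm) intensity scored against triamterene as reference fluorophore.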

The nature of assay [7]: qHTS assay to test for compound auto fluorescence at 535 nm (green) in HepG2 cell free culture (AID 720686).
The nature of assay [8]: qHTS assay to test for compound auto fluorescence at 460 nm (blue) in HepG2 cells (AID 720687). The gist of the method: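 HepG2 cells in MEM with 10% FBS, attached overnight at 37 C, were exposed to compound or DMSO for 1 hr at 37 C, 5% CO2. Blue fluorescence was read at 405/460 nm, with triamterene as reference fluorophore.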
Assay [9] has as its target Glucocorticoid receptor (Homo sapiens) (UniProt P04150). In words: qHTS assay to identify small molecule agonists of the glucocorticoid receptor (GR) signaling pathway (AID 720691; active = well fitted activation curve with a large enough effect in the signal ratio in the repeat runs, not every such curve was filed as active; the % refers to the signal ratio; note: potency is the fitted concentration of half-maximal effect). The procedure, abridged:
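HeLa GR-bla reporter line; cells pre-incubated 4 h, compound in DMSO 18 h at 37 C; LiveBLAzer B/G FRET substrate 2 h RT; fluorescence intensity read-out.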

Assay [10] has the same target. Nature of the assay: qHTS assay to identify small molecule antagonists of the glucocorticoid receptor (GR) signaling pathway (AID 720692; active = well fitted inhibition curve with a large enough effect in the signal ratio in the repeat runs, not every such curve was filed as active; the % refers to the signal ratio). The procedure, abridged:
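Read-out: beta-lactamase FRET substrate fluorescence, 2 h at room temperature, in HeLa cells stably carrying a GRE-driven bla reporter. Compounds were co-incubated with 5 nM dexamethasone agonist (final) for 18 h at 37 C.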

Glucocorticoid receptor (Homo sapiens), sequence (P04150 whole entry, looked up): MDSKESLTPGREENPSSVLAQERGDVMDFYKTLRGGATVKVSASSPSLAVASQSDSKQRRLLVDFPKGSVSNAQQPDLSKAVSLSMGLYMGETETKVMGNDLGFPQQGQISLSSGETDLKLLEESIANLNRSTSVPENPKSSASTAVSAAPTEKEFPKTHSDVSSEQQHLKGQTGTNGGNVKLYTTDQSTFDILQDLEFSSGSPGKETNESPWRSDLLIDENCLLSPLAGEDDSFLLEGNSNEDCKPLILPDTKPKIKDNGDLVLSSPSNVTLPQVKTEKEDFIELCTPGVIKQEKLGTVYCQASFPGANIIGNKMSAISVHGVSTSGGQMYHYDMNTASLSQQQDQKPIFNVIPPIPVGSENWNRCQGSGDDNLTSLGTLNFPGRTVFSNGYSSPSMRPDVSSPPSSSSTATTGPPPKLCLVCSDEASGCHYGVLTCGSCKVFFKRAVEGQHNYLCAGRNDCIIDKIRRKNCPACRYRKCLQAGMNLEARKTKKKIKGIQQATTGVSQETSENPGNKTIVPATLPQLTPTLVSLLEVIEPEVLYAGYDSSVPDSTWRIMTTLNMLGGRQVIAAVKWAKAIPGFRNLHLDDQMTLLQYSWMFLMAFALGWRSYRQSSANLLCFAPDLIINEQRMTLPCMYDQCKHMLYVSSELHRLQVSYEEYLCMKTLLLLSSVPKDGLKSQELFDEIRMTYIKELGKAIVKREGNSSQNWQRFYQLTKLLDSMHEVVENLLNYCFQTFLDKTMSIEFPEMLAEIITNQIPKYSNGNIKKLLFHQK

With `O=C1NC(=O)c2ccccc21`, the result in assay [1], in assay [2], in assay [3], in [4], in assay [5] and in assay [6] was inactive. In addition, the result in assay [7] and in [8] was inactive.
For the compound `O=C(O)CS`, the outcome in [1], in assay [2], in assay [3], in assay [4], in [5] and in assay [6] was inactive. Further, the outcome in assay [7] and in assay [8] was inactive. The Potency entry in assay [9] is “inactive”.
On to `NC(=O)c1ccccc1O`, for which the compound was classed as inactive in assay [1], in [2], in assay [3], in assay [4], in assay [5] and in assay [6]. The compound was called inactive in assay [7] and in [8]. In addition, the Potency entry in assay [9] is “inactive”.
`N=C(N)c1ccc(OCCCCCOc2ccc(C(=N)N)cc2)cc1`: the compound was called inactive in [1], in assay [2], in assay [3], in [4], in assay [5] and in assay [6]. Besides, the result in assay [7] and in assay [8] was inactive. Also, the Potency result in assay [9] was “inactive”.
Turning to `O=C(c1ccccc1)c1ccccc1`, the result in [1], in assay [2], in [3], in assay [4], in assay [5] and in [6] was inactive. The call in assay [7] and in assay [8] was inactive. Further, the Potency entry in [9] was “inactive”.
For the compound `Cn1c(=O)c2[nH]cnc2n(C)c1=O`, the compound was classed as inactive in assay [1], in assay [2], in assay [4], in assay [5], in assay [6] and in [7]. Further, in assay [8], the call was inactive.
In the case of `O=NO`, the call in assay [1], in [2], in assay [4], in [5], in assay [6] and in assay [7] was inactive. Besides, the compound was classed as inactive in assay [8].
Regarding `Cc1ccc(C)c(OCCCC(C)(C)C(=O)O)c1`, the outcome in assay [1], in assay [2], in [3], in assay [4], in [5] and in assay [6] was inactive. Besides, the outcome in assay [7] and in [8] was inactive.
As for `O=C(O)c1cc(N=Nc2ccc(S(=O)(=O)Nc3ccccn3)cc2)ccc1O`, the result in [1], in assay [2], in assay [3], in [4], in [5] and in assay [6] was inactive. Further, the outcome in [7] and in assay [8] was inactive. Moreover, the Potency entry in assay [9] was “inactive”.
Regarding `NC(=O)c1cnccn1`, the call in assay [1], in [2], in assay [3], in assay [4], in assay [5] and in assay [6] was inactive. Besides, the call in assay [7] and in assay [8] was inactive. Moreover, the Potency result in assay [9] is “inactive”.
`C/C=C/c1ccc(OC)cc1`: the compound was classed as inactive in assay [1], in assay [2], in assay [3], in [4], in [5] and in [6]. The compound was classed as inactive in assay [7] and in [8].
For the compound `CC(=O)Nc1nnc(S(N)(=O)=O)s1`, the outcome in [1], in [2], in assay [3], in assay [4], in assay [5] and in [6] was inactive. Moreover, the compound was called inactive in assay [7] and in assay [8]. Besides, the Potency entry in [9] was “inactive”.
Consider `CCCC(O)C(CC)CO` (stereo unspecified), for which the compound was called inactive in [1], in assay [2], in [3], in assay [4], in assay [5] and in assay [6]. Further, the result in assay [7] and in assay [8] was inactive.
For the compound `Cc1cc(=O)[nH]c(=S)[nH]1`, the compound was classed as inactive in assay [1], in assay [2], in assay [3], in [4], in assay [5] and in [6]. Further, the result in [7], in [8] and in assay [10] was inactive. Moreover, the Potency in assay [9] was 23.9 µM (active) and inactive.
Turning to `NS(=O)(=O)c1cc(C(=O)O)c(NCc2ccco2)cc1Cl`, the compound was called inactive in [1], in assay [2], in [3], in [4], in [5] and in assay [6]. The outcome in [7] and in assay [8] was inactive.
As to `CCCC(CCC)C(=O)O`, the compound was called inactive in assay [1], in [2], in [3], in assay [4], in assay [5] and in assay [6]. Further, the call in assay [7] and in assay [8] was inactive. Further, the Potency entry in [9] was “inactive”.
`O=C1CN(/N=C/c2ccc([N+](=O)[O-])o2)C(=O)N1`: the call in [1], in assay [2], in assay [3], in assay [4], in assay [5] and in assay [6] was inactive. Further, the call in assay [7] and in assay [8] was inactive. Further, the Potency entry in assay [9] was “inactive”.
Turning to `O=S(=O)(O)NC1CCCCC1`, the call in assay [1], in assay [2], in assay [4], in [5], in assay [6] and in [7] was inactive. For the same compound, in assay [8], the call was inactive.
Regarding `CC(O)CN(CCN(CC(C)O)CC(C)O)CC(C)O` (stereo unspecified), the compound was called inactive in [1], in [2], in assay [3], in assay [4], in [5] and in [6]. In addition, the compound was called inactive in assay [7] and in assay [8]. Besides, the Potency entry in assay [9] is “inactive”.
Turning to `Nc1ccc(S(=O)(=O)Nc2nccs2)cc1`, the compound was called inactive in [1], in [2], in assay [3], in [4], in assay [5] and in assay [6]. Further, the result in assay [7] and in assay [8] was inactive. In addition, the Potency result in [9] was “inactive”.
On to `O=c1cc[nH]c(=S)[nH]1`, for which the result in assay [1], in assay [2], in assay [3], in assay [4], in assay [5] and in assay [6] was inactive. Further, the result in assay [7] and in [8] was inactive. For the same compound, in assay [9], the Potency result was “inactive”.
On to `CC(C)[C@@H]1CC[C@@H](C)C[C@H]1O`, for which the compound was called inactive in [1], in assay [2], in [3], in assay [4], in assay [5] and in [6]. Besides, the call in assay [7] and in assay [8] was inactive.
In the case of `CC(=O)OCC(COC(C)=O)OC(C)=O`, the result in [1], in assay [2], in [3], in [4], in assay [5] and in assay [6] was inactive. Further, the compound was called inactive in assay [7] and in [8]. For the same compound, the Potency result in assay [9] was “inactive”.
Regarding `Nc1ccc(S(=O)(=O)c2ccc(N)cc2)cc1`, the call in [1], in assay [2], in assay [3], in assay [4], in [5] and in assay [6] was inactive. Further, the outcome in [7] and in [8] was inactive.
For the compound `Nc1ccc(O)c(C(=O)O)c1`, the outcome in assay [1], in assay [2], in [3], in assay [4], in assay [5] and in assay [6] was inactive. Also, the compound was classed as inactive in assay [7] and in assay [8]. Also, the Potency entry in assay [9] was “inactive”.
As to `O=c1ccc2ccccc2o1`, the result in assay [1], in assay [2], in assay [3], in assay [4], in assay [5] and in [6] was inactive. Moreover, the result in assay [7] and in assay [8] was inactive.
As to `O=C(O)c1cccc([N+](=O)[O-])c1`, the compound was called inactive in assay [1], in assay [2], in assay [3], in assay [4], in [5] and in assay [6]. The compound was called inactive in assay [7] and in assay [8]. Besides, in assay [9], the Potency result is “inactive”.
With `COc1ccc2[nH]cc(CCNC(C)=O)c2c1`, the outcome in assay [1], in [2], in assay [3], in assay [4], in [5] and in [6] was inactive. For the same compound, the outcome in [7] and in [8] was inactive. Further, the Potency entry in assay [9] was “inactive”.
Take `Cc1cn([C@H]2C[C@H](N=[N+]=[N-])[C@@H](CO)O2)c(=O)[nH]c1=O`: the outcome in assay [1], in [2], in assay [3], in assay [4], in assay [5] and in [6] was inactive. Also, the compound was called inactive in [7] and in assay [8]. In assay [9], the Potency entry was “inactive”.
Take `O=C(O)c1cccnc1`: the compound was classed as inactive in assay [1], in [2], in [3], in assay [4], in [5] and in assay [6]. Also, the call in [7] and in [8] was inactive.
Consider `CCC1(c2ccccc2)C(=O)NCNC1=O`, for which the compound was called inactive in assay [1], in assay [2], in assay [3], in [4], in assay [5] and in assay [6]. The compound was classed as inactive in assay [7] and in assay [8]. For the same compound, in assay [9], the Potency result was “inactive”.
In the case of `CCCCC1C(=O)N(c2ccccc2)N(c2ccccc2)C1=O`, the result in assay [1], in [2], in assay [3], in assay [4], in assay [5] and in assay [6] was inactive. Also, the compound was classed as inactive in assay [7] and in assay [8]. Further, the Potency entry in assay [9] is “inactive”.
Regarding `CC(C)(Oc1ccc(C2CC2(Cl)Cl)cc1)C(=O)O` (stereo unspecified), the compound was called inactive in assay [1], in [2], in [3], in assay [4], in [5] and in assay [6]. Also, the outcome in assay [7], in [8] and in assay [10] was inactive. The Potency result in assay [9] was “inactive”.
For `CNC[C@H](O)c1cccc(O)c1`, the call in assay [1], in assay [2], in [4], in [5], in assay [6] and in assay [7] was inactive. In addition, the outcome in assay [8] was inactive.
